In PubChem BioAssay (NCATS):
Values without a mark were called inactive. No rule for the calls is given here.

tested on: HIV-1 nucleocapsid protein NCp7 (binding to TG oligonucleotide); assay: HIV Nucleocapsid (AID 346); details: HIV-1 NC / fluorescein-TGTGTGTG probe, fluorescence polarization;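 also: potency is for inhibitors that block NC binding and lower polarization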
Method in brief: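 HIV-1 NC (100 nM) binding to fluorescein-labelled ssDNA TG4xF (10 nM) in Hepes pH 7.5, 250mM NaCl, 1uM ZnCl2, TCEP and 2-mercaptoethanol; compounds pin-transferred, 1 hr room temperature, fluorescence polarization read on CCD imager.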
Potency is read from the fitted curve at half-maximal effect.

| Compound | Potency [µM] |
| --- | --- |
| COCCn1c(=O)c(C)nc2cnc(OC)nc21 | > 20 |
| CS(=O)(=O)Nc1cccc(-c2nc(N3CCOCC3)c3ccccc3n2)c1 | > 20 |
| COC(=O)N1CCC[C@@]2(CCN(C(=O)Nc3cccc(F)c3)C2)C1 | > 20 |
| COc1ccc(-c2nc3cnc(N4CCOCC4)nc3n(CCc3ccccc3)c2=O)cc1 | > 20 |
| Cc1cnc(CNc2ccnc(-c3ccccc3C(F)(F)F)n2)cn1 | > 20 |
| c1ccc(CNc2ccnc(-c3ccoc3)n2)cc1 | > 20 |
| N#Cc1ccc(CN2CCC3(CC2)CCN(C(=O)c2ccco2)CC3)cc1 | > 20 |
| O=C(Oc1ccccc1)N1CCC2(CCCN(c3ccccc3)C2)CC1 | > 20 |
| CCNc1ncc2nc(-c3ccc(Cl)cc3)c(=O)n(C)c2n1 | > 20 |
| O=C(c1cccc(F)c1)N1CCC2(CCCN(Cc3ccccc3)C2)CC1 | > 20 |
| COCC(=O)N1CCC2(CC1)CN(C(=O)Nc1ccccc1)C2 | > 20 |
| CN1CCN(c2ncnc3ccc(-c4cccc(C#N)c4)cc23)CC1 | > 20 |
| CC(=O)N1CCC2(CCCN(c3ccccc3)C2)CC1 | > 20 |
| COc1cccc(-c2nc(NCc3cccs3)c3ccccc3n2)c1 | > 20 |
| CCNc1ncc2nc(-c3cn(C)c4ccccc34)c(=O)n(Cc3cccc(OC)c3)c2n1 | > 20 |
| CN(C)C(=O)c1ccc(-c2nccc(NCc3cccnc3)n2)cc1 | > 20 |
| CC(=O)N1CCC2(CCCN(c3ncccn3)C2)CC1 | > 20 |
| c1cncc(-c2ccc3ncnc(N4CCNCC4)c3c2)c1 | > 20 |
| Cc1noc(C)c1C(=O)N1CCC2(CCN(Cc3ccccc3)CC2)CC1 | > 20 |
| O=C(c1cccc(F)c1)N1CCC[C@@]2(CCN(c3ccccn3)C2)C1 | > 20 |

| Compound | Potency [µM] |
| --- | --- |
| CS(=O)(=O)N1CCC2(CCN(Cc3ccc(C#N)cc3)CC2)CC1 | > 20 |
| COc1ccc(-c2nc3cnc(N(C)C)nc3n(-c3ccccc3)c2=O)cc1 | > 20 |
| O=C(c1csnn1)N1CCC2(CCCN(c3ccccn3)C2)CC1 | > 20 |
| COCCn1c(=O)c(-c2ccccc2)nc2cnc(Oc3ccc(OC)cc3)nc21 | > 20 |
| COc1ccccc1CN1CCCC2(CCN(S(=O)(=O)c3ccccc3)CC2)C1 | > 20 |
| CCNc1ncc2ncc(=O)n(Cc3cccs3)c2n1 | > 20 |
| COc1cccc(-c2nc(NCc3ccccc3OC)c3ccccc3n2)c1 | > 20 |
| COC(=O)N1CCC2(CCN(Cc3nccs3)CC2)CC1 | > 20 |
| COc1ncc2nc(-c3cc(F)cc(F)c3)c(=O)n(C3CC3)c2n1 | > 20 |
| COc1ccc(-n2c(=O)c(-c3cccs3)nc3cnc(Nc4cccc(OC)c4)nc32)cc1 | > 20 |
| CC(C)NC(=O)N1CCCC2(CCN(C(=O)c3cccc(F)c3)CC2)C1 | > 20 |
| COc1ccccc1-c1nc(N2CCN(C)CC2)c2ccccc2n1 | > 20 |
| Cn1cccc1C(=O)N1CCC[C@@]2(CCN(C(=O)Nc3cccc(F)c3)C2)C1 | > 20 |
| O=C(c1csnn1)N1CCC2(CC1)CCN(c1ccccc1)CC2 | > 20 |
| O=C(c1ccco1)N1CCC2(CC1)CN(c1ncccn1)C2 | > 20 |
| CCNc1ncc2nc(-c3cccc(C#N)c3)c(=O)n(CCC#N)c2n1 | > 4 |
| COc1cccc(Nc2ncc3ncc(=O)n(C)c3n2)c1 | > 20 |
| Cc1cccc(CNc2ncnc3ccc(-c4ccoc4)cc23)c1 | > 20 |
| COc1ccc(Oc2ncc3ncc(=O)n(CCC#N)c3n2)cc1 | > 20 |
| O=c1cnc2cnc(Nc3ccccc3)nc2n1C[C@H]1CCCO1 | > 20 |
